# Peg3 imprint: genomic imprint erasure induction; mouse ES Peg3-LacZ reporter, beta-gal luminescence, 40 h; Potency, µM (highest dose often 60.7 µM), for inactives: at the top dose activity change, positive = activation, hits mostly activators; 110,000 tested, 0.02% active; AID 1948; further: potency means the concentration at half of the fitted maximal effect
#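 Readout: BetaGlo luminescence (5 min, room temp) for LacZ from the normally silent maternal Peg3 allele in female Peg3LacZ-Neo ES cells. Cells 300/well, 40 h, 37C, 5% CO2. Data normalized per plate to negative controls.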
# GFP derepression: derepresses silenced GFP locus in mouse C127i cells | mouse C127i GFP locus derepression, cytometry, 30 h | Potency, µM (series often up to 46.1 µM), for the others: at the top dose GFP derepression (activation) | 68,000 tested, 0.09% active | AID 597; further: % of control where 0% means no effect
#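 Locus derepression in mouse mammary C127i cells whose integrated CMV-GFP reporter is normally silent; GFP expression after 30 h compound treatment was quantified by counting fluorescent cells.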
# HBB splicing: modulators of hemoglobin beta chain splicing; HBB splicing reporter cell assay, activation; EGFP reporter with mutant IVS2-654 intron; response scale: normalised to 500 nM splice-correcting PNA; Potency, µM (doses to about 46.1 µM), for the others: at the top dose activation, hits mostly activators; 65,000 tested, 0.06% active; AID 925; further: potency means the concentration at half of the fitted maximal effect; 0% is about no effect
#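 HeLa cells stably expressing EGFP interrupted by mutant beta-globin intron 2 (IVS2-654), 500/well in 2% FCS. Treated with compound for 2 days at 37C. Splicing correction scored as total well GFP intensity (488 nm excitation, 500-520 nm emission); 500 nM antisense PNA served as control.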
# Ub-GFP proteasome: inhibits proteasome, raising ubiquitin-GFP reporter fluorescence; Ubiquitin-GFP reporter cells, proteasome inhibition, GFP fluorescence; response scale: untreated = 0%, 10 µM MG-132 = 100%; Potency, µM (titrated, usually from 45.9 µM), for the others: at the top dose activation (GFP accumulation), usual class: activators; 67,000 tested, under 10 active; active means well fitted activation curve with a large enough effect, not every such curve was filed as active; inconclusive means small, poorly fitted or top-dose-only effect, or another doubt; inactive means no such curve, though single readings can be large or run the other way; further: potency means the concentration at half of the fitted maximal effect
#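 U2OS cells expressing ubiquitin(G76V)-GFP, seeded overnight in 0.5% FBS medium, then treated 4 hr at 37 C across 46 uM to 2.9 nM. GFP-positive cells counted by laser cytometry (488 ex/515 em); %activity scaled between basal and 10 uM MG-132.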
# ERK AVP inh: blocks ERK signaling stimulated by vasopressin; HEK293-V1b, vasopressin-stimulated pERK AlphaScreen; 72,000 tested, 0.99% active; Potency, µM (series often up to 57.5 µM), for inactives: top-dose activity, negative = inhibition, hits mostly inhibitors; AID 995; further: potency means the concentration at half of the fitted maximal effect; on the % scale 0 is the no-effect control and ±100 the full control effect; nearly all actives have a fitted effect of over 55% in size
#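 V1b-HEK293 cells; cpd 30 min 37C; 25 nM vasopressin 5 min; lyse 10 min; AlphaScreen beads 5 hr RT. Normalized to DMSO basal and 25 nM vasopressin; AC50 by Hill fit.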
# Numbers without * were called inactive; ? = inconclusive; / = no result given; ! = not active in a repeat; [ ] = dose if it differs, or a comment. This is one part of a sample in which hits are shown more often than they occur. Unless noted, the call rests on the fitted dose curve; in most records, active means well fitted curve in the direction sought with a large enough effect; inconclusive means small, poorly fitted or top-dose-only effect, or another doubt; inactive means no such curve, though single readings can be large; an effect the other way counts as inactive or inconclusive.
SMILES,Peg3 imprint,GFP derepression,HBB splicing,Ub-GFP proteasome,ERK AVP inh
O=C1CC(O)(C(F)(F)F)Oc2c1ccc1ccccc21 (centres undefined),-6%,4%,-1%[9.22 µM],-4%,16µM*
CC1(C)OCC(CSC2=C(SCC3COC(C)(C)O3)C(=O)c3ncccc3C2=O)O1 (centres undefined),-53%,/,?,/,16µM*
Cc1cc2nnc(SC3CCOC3=O)n2c2ccccc12 (centres undefined),5%,0%,-1%,1%,16µM*
COc1ccccc1N1CCN(C(=O)COc2ccc(Cl)cc2)CC1,7%,1%,-3%,8%,32µM*
O=C(Nc1nc(-c2ccc(S(=O)(=O)N3CCCCCC3)cc2)cs1)c1cccs1,-7%,-1%,-1%,-3%,?
COc1ccc(CC(=O)Nc2cccc(-c3nnc(-c4cccc(C)c4)o3)c2)cc1OC,-47%,-6%,-1%,2%,3.2µM*
Cn1c(=O)c2c(nc(NCc3ccco3)n2C/C=C/c2ccccc2)n(C)c1=O,-14%,2%,-3%[57.5 µM],-5%,32µM*
CCOc1ccc(-c2nc(C#N)c(N3CCN(Cc4ccccc4)CC3)o2)cc1,-22%,2%,-1%,0%,16µM*
COc1ccccc1OCC(=O)Nc1ccc(S(=O)(=O)N2CCCCCC2)cc1,-18%,0%,-1%[0.0738 µM],22%[9.17 µM],25µM*
N#CC(=NCCO)C1=C(O)c2ccccc2C1=O,0%[10.9 µM],4%[9.22 µM],0%[9.22 µM],7%[9.17 µM],19%[11.5 µM]
CCC(=O)N1Cc2ccccc2-c2ccccc2C1=O,-3%,1%,0%,5%,-12%
C=CCn1c(N2CCCCCC2)nc2c1c(=O)[nH]c(=O)n2C,-8%,1%,0%[57.5 µM],-1%,18%
COc1ccc(CCN2CCC(Nc3nc4ccccc4n3Cc3ccc(F)cc3)CC2)cc1,-42%,10µM*!,0%[20.6 µM],2%[20.5 µM],2%
CC(C)CCN1C(=O)c2ccc(C(=O)NCC3CCCO3)cc2C1=O (centres undefined),6%,0%,-2%,-6%,-12%
O=[N+]([O-])c1ccc(-c2nc(-c3ccc(F)cc3)c(-c3ccncc3)[nH]2)cc1,-21%,/,/,/,20µM*
COc1cc2c(cc1OC)-c1cc(N3CCCc4ccccc43)nc(=O)n1CC2,-14%,-3%,2%,-4%,20µM*
N#CC1=C(N)Oc2n[nH]c(-c3cccs3)c2C1c1ccoc1 (centres undefined),11%,0%,2%,-3%,?
CCOC(=O)c1ccccc1NC(=O)c1ccc(NS(C)(=O)=O)cc1,-3%,2%,-1%,-3%,25µM*
Cc1ccc(C(=O)C2CCN(CC(=O)Nc3ccc(N(C)C)cc3)CC2)cc1,-6%,0%,/,6%,16µM*
CCOc1ccc(-n2c3nc4ccccc4nc3c3c(=O)n(Cc4ccco4)cnc32)cc1,/,9%[20.6 µM],/,/,/
CN(C)c1ccc(/C=C2\C(=O)Nc3ccccc32)cc1,-52%,/,/,/,/
CCCC(c1nnnn1Cc1ccc(OC)cc1)N1CCC(C(N)=O)CC1 (centres undefined),-9%,0%,-3%,0%,-14%
C(=N\c1c(-c2ccccc2)nc2n1CCS2)/c1ccccc1,-2%,-2%,0%,0%,20µM*
CN1CCN(c2ncc3nc(-c4ccccc4)c(=O)n(Cc4ccc(F)cc4)c3n2)CC1,/,0%[9.22 µM],0%,1%,-21%
COc1cccc(-c2cc(NCc3ccccc3)ncn2)c1,-10%,-3%[9.22 µM],0%,-1%,5µM*
COc1ccc2oc(=O)cc(CN3CCN(c4ccc(F)cc4)CC3)c2c1,-8%[10.9 µM],/,/,/,/
CCOC(=O)c1ccc(NC(=O)CCc2nc(-c3ccccc3Cl)no2)cc1,-26%,0%,1%,3%,?
O=Nc1c(-c2c(O)[nH]c3cc(Br)ccc23)[nH]c2ccccc12,-42%,/,/,/,10µM*

# Assay outcomes deposited in PubChem by National Center for Advancing Translational Sciences (NCATS).
